This is an account of results in PubChem BioAssay (NCATS).

SMILES strings stand for the structures. Unmarked numbers belong to inactive results. Records with an inconclusive call do not appear. Calls of active or inactive are those of the source. The call rests on the fitted dose curve; in most records, active means well fitted curve in the direction sought with a large enough effect; inconclusive means small, poorly fitted or top-dose-only effect, or another doubt; inactive means no such curve, though single readings can be large; an effect the other way counts as inactive or inconclusive.

In test [1] the target is ATP-dependent 6-phosphofructokinase (Trypanosoma brucei brucei) (UniProt O15648). Briefly: qHTS Assay to Find Inhibitors of T. brucei phosphofructokinase: hit validation (AID 492961).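 Further: luminescence reports ADP formed as PFK phosphorylates fructose-6-phosphate with ATP.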 In outline: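 PFK 1.25 nM, F6P 0.5 mM, ATP 0.1 mM, MgCl2 5 mM, 0.1 M TEA pH 8.0, Tween20 0.01%, BSA 0.1%; 45 min RT. ADP-Glo two-step detection, luminescence. qHTS titration; curve fitting with curve-class categorization.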
Sequence of ATP-dependent 6-phosphofructokinase (Trypanosoma brucei brucei) (O15648 whole entry, looked up): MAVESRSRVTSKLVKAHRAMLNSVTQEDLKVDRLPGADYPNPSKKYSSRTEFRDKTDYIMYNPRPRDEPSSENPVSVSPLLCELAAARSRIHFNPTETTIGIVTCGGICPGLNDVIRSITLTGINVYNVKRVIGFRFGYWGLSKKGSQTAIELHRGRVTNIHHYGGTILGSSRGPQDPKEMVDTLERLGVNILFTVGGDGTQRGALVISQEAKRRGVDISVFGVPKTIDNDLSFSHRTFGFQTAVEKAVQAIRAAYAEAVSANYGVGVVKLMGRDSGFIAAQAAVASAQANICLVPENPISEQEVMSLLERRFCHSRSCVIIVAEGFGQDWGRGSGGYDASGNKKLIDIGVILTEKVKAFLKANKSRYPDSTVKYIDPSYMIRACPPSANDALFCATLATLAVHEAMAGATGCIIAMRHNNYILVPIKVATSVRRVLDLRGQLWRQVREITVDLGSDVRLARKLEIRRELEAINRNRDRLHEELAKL
In general terms: Quantitative high-throughput screening tests each substance at several concentrations.

The test system of another test is 7G8. Briefly: qHTS profiling for inhibitors of Plasmodium falciparum proliferation (AID 504749). Further: nearly all actives have a fitted effect of over 60% in size. Further: potency means the concentration at half of the fitted maximal effect. The note with it: P. falciparum in erythrocytes, SYBR Green DNA, 72 h; series mostly up to 12.8 µM. A digest of the protocol:
(§1)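 Quantitative HTS: compounds pinned into medium, infected erythrocytes added (0.3% parasitemia, 2.5% hematocrit), 72 h culture at 37 C under 5% CO2. Saponin/Triton lysis with SYBR Green I, overnight RT, then fluorescence read.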

Another test deals with DFO2036. Described as above. The note with it: P. falciparum in erythrocytes, SYBR Green DNA, 72 h; series mostly up to 12.8 µM. In outline:
as §1

The test system of the next test is ICS. Described as above. The note with it: P. falciparum in erythrocytes, SYBR Green DNA, 72 h; series mostly up to 12.8 µM. In outline: as §1
Test [2] deals with Cytochrome P450 2C9 (Homo sapiens) (UniProt P11712). In words: qHTS Assay for Inhibitors and Substrates of Cytochrome P450 2C9 (AID 883). Further: nearly all actives have a fitted effect of over 60% in size. In outline: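 Human CYP2C9 (10nM) hydroxylated Luciferin-H (100uM, at its KM) to luciferin in 25mM KPO4. Compound was preincubated 10 min at 37C, then NADPH regeneration started a 60 min reaction at 37C. Luminescence was read after detection reagent, normalized to 57uM sulphaphenazole.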
Sequence of Cytochrome P450 2C9 (Homo sapiens) (P11712 whole entry, looked up): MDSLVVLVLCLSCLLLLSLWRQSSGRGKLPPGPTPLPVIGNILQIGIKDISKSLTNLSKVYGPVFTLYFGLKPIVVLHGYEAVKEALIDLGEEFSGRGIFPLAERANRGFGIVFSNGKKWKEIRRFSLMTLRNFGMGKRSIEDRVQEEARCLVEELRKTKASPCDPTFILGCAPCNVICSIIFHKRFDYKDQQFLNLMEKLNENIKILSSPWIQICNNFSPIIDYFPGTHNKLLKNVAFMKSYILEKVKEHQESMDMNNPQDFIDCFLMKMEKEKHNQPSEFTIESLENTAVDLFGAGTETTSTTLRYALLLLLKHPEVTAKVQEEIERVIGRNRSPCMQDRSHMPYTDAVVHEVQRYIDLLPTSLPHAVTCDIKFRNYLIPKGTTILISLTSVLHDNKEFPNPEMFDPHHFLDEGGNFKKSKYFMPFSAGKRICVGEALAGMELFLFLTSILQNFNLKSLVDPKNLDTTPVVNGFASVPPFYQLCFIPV

Test [3] can be described thus: S16 Schwann cell PMP22 intronic element firefly luciferase assay (AID 624032). Further: nearly all actives have a fitted effect of over 30% in size. In outline: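 Rat S16 Schwann cells stably carrying a PMP22 intronic element-driven Fluc reporter were seeded overnight, then exposed to compounds for 24 h at 37 °C. Luminescence was normalized to PTC124 (positive control) and DMSO (0% activity).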
In a further test the test system is CP335. Briefly: qHTS profiling for inhibitors of Plasmodium falciparum proliferation (AID 504749). Further: nearly all actives have a fitted effect of over 60% in size. Further: potency means the concentration at half of the fitted maximal effect. The note with it: P. falciparum in erythrocytes, SYBR Green DNA, 72 h; series mostly up to 12.8 µM. A digest of the protocol: as §1
The test system of a further test is DIV14. The description is as above. The note with it: P. falciparum in erythrocytes, SYBR Green DNA, 72 h; series mostly up to 12.8 µM. A digest of the protocol:
as §1

The test system of a further test is P94_40. The test is described as above. Conditions: P. falciparum in erythrocytes, SYBR Green DNA, 72 h; series mostly up to 12.8 µM. In outline: as §1
For a further test, the system named is PC26. Described as above. The note with it: P. falciparum in erythrocytes, SYBR Green DNA, 72 h; series mostly up to 12.8 µM. A digest of the protocol:
as §1

In the next test the test system is W2. The test is described as above. The note with it: P. falciparum in erythrocytes, SYBR Green DNA, 72 h; series mostly up to 12.8 µM. In outline:
as §1

The next test has as its system CP237. Described as above. Conditions: P. falciparum in erythrocytes, SYBR Green DNA, 72 h; series mostly up to 12.8 µM. In outline:
as §1

A further test deals with CP260. Described as above. The note with it: P. falciparum in erythrocytes, SYBR Green DNA, 72 h; series mostly up to 12.8 µM. In outline: as §1
The next test deals with CP291. The test is described as above. The note with it: P. falciparum in erythrocytes, SYBR Green DNA, 72 h; series mostly up to 12.8 µM. In outline:
as §1

The next test has as its system GB4. Described as above. Conditions: P. falciparum in erythrocytes, SYBR Green DNA, 72 h; series mostly up to 12.8 µM. A digest of the protocol:
as §1

The next test deals with HB3. The test is described as above. Conditions: P. falciparum in erythrocytes, SYBR Green DNA, 72 h; series mostly up to 12.8 µM. A digest of the protocol:
as §1

The target of test [4] is Cytochrome P450 3A4 (Homo sapiens) (UniProt P08684). Briefly: qHTS Assay for Inhibitors and Substrates of Cytochrome P450 3A4 (AID 884). Further: potency means the concentration at half of the fitted maximal effect; nearly all actives have a fitted effect of over 50% in size. In outline:
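Luminescent readout of luciferin produced by CYP3A4 (20 nM) dealkylation of Luciferin-PPXE, 25 uM (its KM). NADPH-driven reaction ran 60 min at RT after 10 min compound preincubation; data scaled to 57 uM ketoconazole as 100% inhibition.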

Test [5] has the same target. Briefly: qHTS Assay for Activators of Cytochrome P450 3A4 (AID 885). Further: nearly all actives have a fitted effect of over 65% in size. A digest of the protocol:
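Activators are scored by enhanced luminescence from CYP3A4 conversion of luciferin-PPXE (25uM, equal to KM) to luciferin, after 60 min at RT with an NADPH-regenerating system.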

Sequence of Cytochrome P450 3A4 (Homo sapiens) (P08684 whole entry, looked up): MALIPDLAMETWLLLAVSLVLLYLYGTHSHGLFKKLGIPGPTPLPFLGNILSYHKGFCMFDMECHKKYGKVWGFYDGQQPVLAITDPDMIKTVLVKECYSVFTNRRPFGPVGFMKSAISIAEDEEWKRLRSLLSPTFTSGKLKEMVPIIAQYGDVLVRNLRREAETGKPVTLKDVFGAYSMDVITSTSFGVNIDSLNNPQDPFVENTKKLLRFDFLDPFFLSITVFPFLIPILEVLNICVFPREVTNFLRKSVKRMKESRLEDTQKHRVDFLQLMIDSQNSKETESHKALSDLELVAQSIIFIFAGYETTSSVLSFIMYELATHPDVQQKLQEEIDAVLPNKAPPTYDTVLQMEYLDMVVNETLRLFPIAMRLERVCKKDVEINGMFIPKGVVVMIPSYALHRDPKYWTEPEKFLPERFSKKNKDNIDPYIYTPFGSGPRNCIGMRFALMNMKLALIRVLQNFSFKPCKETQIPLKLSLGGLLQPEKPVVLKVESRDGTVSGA

In the case of `COC(=O)C1=C(C)NC(C)=C(C(=O)OC(C)C)[C@H]1c1cccc2nonc12`, the result in test [1] was inactive. Further, the Potency was 3.16 µM (active) in the test on 7G8 and 3.55 µM (active) in the test on ICS. In the test on DFO2036, the Potency result is “inactive”.
`C[C@@]12CC[C@@H]3c4ccc(O)cc4CC[C@H]3[C@H]1C[C@@H](O)[C@H]2O`: the Potency entry in test [2] was “inactive”.
`CCC[C@@H]1O[C@@H]2C[C@@H]3[C@H]4CCC5=CC(=O)C=C[C@@]5(C)[C@H]4[C@H](O)C[C@@]3(C)[C@@]2(C(=O)CO)O1`: the call in test [1] was inactive. Further, the Potency entry in test [3] is “inactive”. Also, the Potency was 4.47 µM (active) in the test on 7G8; 10.7 µM (active) in the test with CP335; 9.53 µM (active) in the test on DIV14; 6.31 µM (active) with ICS; 11.2 µM (active) in the test with P94_40; 7.57 µM (active) with PC26. For the same compound, the Potency in the test on W2 was 6.01 µM (active).
In the case of `C[C@H](C(=O)O)c1cccc(Oc2ccccc2)c1`, the result in test [1] was inactive. The Potency result (in test [3]; in the test on CP237; with CP260; in the test with CP291; in the test on CP335; in the test with DFO2036) was “inactive” in each case. The Potency entry in the test on DIV14, in the test with GB4, with HB3, in the test on ICS, in the test with P94_40 and with PC26 was “inactive” throughout. Also, the Potency result in the test with W2 was “inactive”.
`CC[C@H](Cc1c(I)cc(I)c(N)c1I)C(=O)O`: the result in test [1] was inactive. Also, the Potency entry in the test on 7G8, in the test on CP237, with CP260, in the test with CP291, with CP335 and with DFO2036 was “inactive” throughout. The Potency result with DIV14, in the test with GB4, in the test on HB3, with ICS, with P94_40 and with PC26 was “inactive” throughout.
For `NS(=O)(=O)c1cc2c(cc1Cl)N[C@@H](CC1CCCC1)NS2(=O)=O`, the Potency result (in [2]; in test [3]; in the test on 7G8; with CP237; in the test on CP260; in the test on CP291) was “inactive” in each case. Further, the Potency entry with CP335, in the test with DFO2036, in the test on DIV14, in the test with GB4, in the test on HB3 and in the test on ICS was “inactive” throughout. Also, the Potency entry in the test with P94_40, in the test with PC26 and with W2 was “inactive” in each case. Besides, the compound was called inactive in test [1].
With `CC(=O)OCC(=O)[C@@]1(O)[C@H](C)C[C@@H]2[C@H]3CCC4=CC(=O)C=C[C@]4(C)[C@]3(F)[C@@H](O)C[C@@]21C`, the Potency result (in test [3]; in the test on 7G8; in the test with CP237; in the test with CP260; in the test with CP291; in the test with CP335) was “inactive” in each case. Moreover, the Potency entry in the test with DFO2036, in the test on DIV14, in the test on GB4, with HB3, in the test with ICS and in the test with P94_40 was “inactive” each time. Further, the Potency entry in the test on PC26 and in the test on W2 was “inactive” each time.
As for `Cc1noc(C)c1-c1nc(Nc2ccncc2)c2ccccc2n1`, the Potency in test [4] is 0.316 µM (active). Further, in test [5], the Potency result is “inactive”.
On to `CC[C@@H]1OC(=O)[C@H](C)[C@H](O[C@@H]2C[C@](C)(OC)[C@H](O)[C@H](C)O2)[C@H](C)[C@H](O[C@@H]2O[C@@H](C)C[C@@H](N(C)C)[C@@H]2O)[C@](C)(O)C[C@H](C)C(=O)[C@H](C)[C@H](O)[C@]1(C)O`, for which, in test [5], the Potency entry was “inactive”.
In the case of `CCC(=O)O[C@@]1(C(=O)SCF)[C@@H](C)C[C@H]2[C@@H]3C[C@@H](F)C4=CC(=O)C=C[C@@]4(C)[C@]3(F)[C@@H](O)C[C@]21C`, in test [1], the call was inactive. The Potency result (in test [3]; with CP291) was “inactive” throughout. Also, the Potency with 7G8 is 2.82 µM (active); in the test with ICS it was 2.51 µM (active); in the test with W2, 3.22 µM (active).
